Hits are enriched below; roughly 1.6% of the tested compounds scored in any of these assays.
ATG4B inh: ATG4B protease inhibitors, primary screen, biochemical, fluorescence, uHTS. Cysteine protease ATG4B (Homo sapiens), Q9Y4P1. ATG4B cleavage of LC3-PLA2, NBD-HPC fluorescence, 1 h. inhibition, % at 8.33 µM. 0.51% of 340,000 active. AID 504462, 2011; in the data active = inhibition above about 40%
CR mimetic SO: reduction of superoxide in aged yeast, primary screen, HTS. S. cerevisiae aged cells, superoxide DHE fluorescence; hits give low values. superoxide response (% of plate mean), % at 10 µM. 0.18% of 330,000 active. AID 2690, 2010;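 active = superoxide response under a set limit, about three screen SD below normal, cut at about 65% in these data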;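 note: yeast aged for seven days with compound at 30 °C before DHE staining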
GRK2 inh: compounds blocking aptamer binding on GRK2 – biochemical, human GRK2, bead flow cytometry, HTS, primary screen. Beta-adrenergic receptor kinase 1 (Homo sapiens), P25098. FAM-aptamer displacement from GRK2. inhibition of aptamer binding, % at 10 µM. 0.59% of 330,000 active;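 active = inhibition of aptamer binding above 40%, roughly 3 SD of noise, on plates passing a quality check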;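 note: median bead fluorescence of bound FAM aptamer so fluorescent compounds give negative values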
Efflux pump inh: inhibitors of Candida efflux pumps in yeast, primary screen, S. cerevisiae, Nile Red, multiplex. S. cerevisiae Candida pump triplex. 0.44% of 330,000 active. inhibition, % at 10 µM;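 active = plate passing quality check with inhibition over a set limit, or well fluorescence over plate mean plus 4 SD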;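 note: Nile Red retained in pooled yeast measured as flow cytometry median fluorescence; higher means more Nile Red kept so more efflux inhibition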
GRK2 inh confirm: GRK2 aptamer-displacing inhibitors, retest, confirmation, biochemical, cherry pick 1, bead flow cytometry; 4% of 2,000 active; shares compounds with GRK2 inh; AID 504451, 2011; aptamer displacement, % at 10 µM; bead-bound GRK2, FAM-aptamer displacement;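 active = aptamer displacement above 40%, near three times the noise of non-fluorescent compounds, on plates passing quality checks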;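 note: negative values mostly reflect intrinsic compound fluorescence rather than true enhancement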
FAM quench CP1: aptamer fluorescence quenching in GRK2 counter-screen; shares compounds with GRK2 inh; Carboxyfluorescein RNA aptamer on beads, flow cytometry quenching; hits give low values; fluorescence response (% of DMSO), % at 10 µM; 2,000 tested, under 10 active;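 active = compounds that quench the bead-bound fluorescent RNA probe, cutting fluorescence to under half of the solvent control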;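 note: counterscreen run without GRK2 so only probe quenching by compound is measured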
GRK2 CP2: GRK2 aptamer-displacing inhibitors, hit retest, confirmation, biochemical, cherry pick 2, bead flow cytometry. shares compounds with GRK2 inh. bead-bound GRK2, FAM-aptamer displacement. inhibition of aptamer binding, % at 10 µM. 360 tested, under 10 active;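 active = inhibition of aptamer binding above 40%, about triple the noise seen with nonglowing compounds, on plates passing quality control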;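 note: negative values mostly come from compounds that fluoresce themselves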
FAM quench SP: aptamer fluorescence quenching in GRK2 counter-screen | shares compounds with GRK2 inh | carboxyfluorescein RNA aptamer beads, flow cytometry quenching; hits give low values | fluorescence response vs DMSO, % at 10 µM | 360 tested, under 10 active | AID 588494;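 active = response vs DMSO under 50%, meaning signal dropped by over half, treated as fluorescence quencher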;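 note: labelled aptamer on streptavidin beads without GRK2 as a quench counter-screen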
Numbers stand for hits; - = inactive; ? = inconclusive; . = no result given.

SMILES	ATG4B inh	CR mimetic SO	GRK2 inh	Efflux pump inh	GRK2 inh confirm	FAM quench CP1	others
CS(=O)(=O)C1=NSC2=NC(=O)/C(=C\c3ccc(-c4ccccc4)o3)C(=N)N21	.	-	-	-	.	.
COc1ccc(-c2cccc(C3CC=CC4C3C(=O)N(Cc3ccccc3)C4c3ccc(C(F)(F)F)cc3)c2)cc1 (configuration not stated)	-	-	-	-	.	.
COc1ccc(NC(=O)c2ccccc2NC(=O)CSc2ccc(Cl)cc2)cc1	-	-	47.0	-	-	-
CC(=O)N/C(=C/c1ccc2c(c1)OCO2)C(=O)NCC(=O)O	-	-	-	-	.	.
OC(c1ccc(OCc2ccccc2)cc1)c1nnc(-c2ccccc2)o1 (configuration not stated)	-	-	-	-	-	-
Cc1ccc(/C=C2/C(=N)N3N=C(CC(=O)N4CCCC4)SC3=NC2=O)o1	-	-	-	-	-	-
CC1CCN(c2ccc([N+](=O)[O-])cn2)CC1	-	-	55.0	-	.	.	GRK2 CP2=-;FAM quench SP=-
CCN(CC)CCn1c(OC)cc(=O)[nH]c1=O	-	-	69.0	-	-	-
COc1ccc(OCC(=O)Nc2cccc(C(=O)Nc3ccccc3C(=O)O)c2)cc1	-	-	-	-	.	.
O=c1cc(OCc2ccccc2)cc[nH]1	-	-	43.0	-	.	.	GRK2 CP2=-;FAM quench SP=-
COc1ccc(CNC(=O)COC(=O)c2ccc(OCc3c(C)noc3C)cc2)cc1OC	-	-	-	-	.	.
Cc1nc(CN2CCOCC2)cc(=O)[nH]1	-	-	48.0	-	-	-
CC(=O)CSc1nc2cc3c(cc2cc1C#N)OCCO3	-	-	60.0	-	.	.	GRK2 CP2=-;FAM quench SP=-
O=C(O)C1CC(c2ccccc2F)=NO1 (configuration not stated)	-	-	-	-	.	.	GRK2 CP2=-;FAM quench SP=-
NCc1oc(-c2ccccc2)cc1C(=O)O	-	-	-	-	.	.
O=C(NCCc1ccc(F)cc1)c1cccc2c1C(=O)c1ccc(N3CCC(Cc4ccccc4)CC3)cc1S2(=O)=O	-	-	-	-	-	-
CC(NC(=O)C1CCCN(S(=O)(=O)N2CCOCC2)C1)c1ccccc1 (configuration not stated)	-	-	-	-	-	-
COC(=O)c1ccc(NC(=O)CN2CCN(c3ccccc3)CC2)cc1	-	-	-	-	.	.
O=C(CCCOc1ccccc1)Nc1ccc(S(=O)(=O)Nc2ccccn2)cc1	-	-	-	-	.	.
C=CCN1C(=O)c2ccc(C(=O)N(CCC)CC(=O)Nc3ccccc3C)cc2C1=O	-	-	99.0	-	-	-
CCN(CC)S(=O)(=O)c1ccc(Cl)c(C(=O)OCC(=O)c2c(N)n(C)c(=O)n(C)c2=O)c1	-	-	-	-	.	.
COc1ccc(CN(C)C(=O)c2ccc(NC(=O)CC3SC(N4CCCC4)=NC3=O)cc2)c(OC)c1 (configuration not stated)	-	-	54	-	-	-
CCc1ccc(N(CC)C(=O)c2cn(C)c(=O)c3ccccc23)cc1	-	-	-	-	-	-
CCOC(=O)C1CCCN(CCC(C)c2ccccc2)C1 (configuration not stated)	-	-	78	-	-	-
Cc1ccsc1C(=O)OCC(=O)c1cc(C)n(C)c1C	-	-	46.0	-	.	.	GRK2 CP2=-;FAM quench SP=?
COc1ccc(Cc2cc(NCc3ccccc3)c3ncn(C(C)C)c3c2)cc1	-	-	97.0	-	.	.	GRK2 CP2=-;FAM quench SP=-
CCn1c(CSc2nnc(-c3ccc4c(c3)OCO4)o2)nc2cc(S(=O)(=O)N(C)C)ccc21	-	-	43	-	-	-
